Results filed as inconclusive are left out. Calls of active or inactive are those of the source. The call rests on the fitted dose curve; in most records, active means well fitted curve in the direction sought with a large enough effect; inconclusive means small, poorly fitted or top-dose-only effect, or another doubt; inactive means no such curve, though single readings can be large; an effect the other way counts as inactive or inconclusive.

Sequence of Cytochrome P450 2D6 (Homo sapiens) (P10635 whole entry, looked up): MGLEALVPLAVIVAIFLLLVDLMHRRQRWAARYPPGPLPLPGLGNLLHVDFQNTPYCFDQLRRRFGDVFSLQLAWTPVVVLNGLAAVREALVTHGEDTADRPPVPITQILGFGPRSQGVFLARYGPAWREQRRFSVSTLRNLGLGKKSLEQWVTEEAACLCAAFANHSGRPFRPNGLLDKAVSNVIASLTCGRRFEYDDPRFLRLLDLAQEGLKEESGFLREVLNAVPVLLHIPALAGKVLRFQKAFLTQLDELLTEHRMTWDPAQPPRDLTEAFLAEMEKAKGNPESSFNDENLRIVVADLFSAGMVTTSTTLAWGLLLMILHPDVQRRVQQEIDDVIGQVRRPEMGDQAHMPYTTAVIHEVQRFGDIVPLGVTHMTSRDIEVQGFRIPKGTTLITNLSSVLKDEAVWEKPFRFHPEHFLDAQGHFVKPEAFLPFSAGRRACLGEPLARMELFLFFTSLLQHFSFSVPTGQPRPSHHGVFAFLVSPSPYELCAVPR

The target in one assay is Cytochrome P450 2D6 (Homo sapiens) (UniProt P10635). In words: qHTS Assay for Inhibitors and Substrates of Cytochrome P450 2D6 (AID 891). Further: potency means the concentration at half of the fitted maximal effect; nearly all actives have a fitted effect of over 60% in size. Conditions: recombinant CYP2D6, luciferin-ME EGE luminescence; series mostly up to 57.1 µM; activity change, negative = inhibition: at the top concentration. The gist of the method:
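Human CYP2D6 (5 nM) with 30 uM Luciferin-ME EGE (at Km) in 100 mM KPO4, compound preincubated 10 min, then NADPH regeneration system for 60 min at room temperature. Luciferin read by luminescence; normalized to 1.43 uM quinidine.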
Turning to `COc1ccc2c(c1)C13CCCC[C@@H]1C(C2)N(C)CC3` (stereo not given in full), the Potency was 3.98 µM (active).
Still for that read-out and setting: then `C=CCN1C[C@H](C)N([C@H](c2ccc(C(=O)N(CC)CC)cc2)c2cccc(OC)c2)C[C@H]1C`, with 1.58 µM (active); and `COc1c2c(cc3c1OCO3)CCN(C)C2`, with 3.98 µM (active).

Test system in the next assay: not listed separately
The assay can be described thus: Confirmation and Secondary Assay for Modulators of Hemoglobin Beta Chain Splicing at IVS2 654 locus (AID 910).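 Further: per-well total GFP intensity by laser scanning cytometry after 2-day treatment; % of control where 0% means no effect.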 Conditions: HeLa EGFP-654 splicing reporter, GFP fluorescence, 48 h; series mostly up to 46.1 µM; activation (splicing correction): at the top concentration. The gist of the method:
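HeLa cells stably carrying EGFP interrupted by mutant beta-globin IVS2-654 intron (CMV-driven) were treated with compound for 2 days at 37C; corrected splicing was scored as total peak GFP intensity per well (488 nm excitation, 500-520 nm emission).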
With `CC(NC(C)(C)C)C(=O)c1cccc(Cl)c1` (stereo not given), the “activation (splicing correction)” value is 0.982% (inactive).
The same measure, in the same setting: to `CC(C)(C)NCC(O)c1ccccc1Cl` (stereo not given) belongs 3.76% (inactive); to `CNC(C)(C)Cc1ccccc1`, 7.54% (inactive); to `CCC1(c2ccc(N)cc2)CCC(=O)NC1=O` (stereo not given), 5.86% (inactive).
For `O=c1oc2ccccc2c(O)c1Cc1c(O)c2ccccc2oc1=O`, the “activation (splicing correction)” value was 2.64% (inactive).
As to `O=C1c2ccccc2C(=O)c2ccccc21`, the “activation (splicing correction)” value was 27.1% (inactive).
Still for that read-out and setting: to `c1ccc2c(c1)sc1ccccc12` belongs 0.0586% (inactive).
Regarding `CCC1(CC)C(=O)C=CNC1=O`, the “activation (splicing correction)” value is 0.853% (inactive).
As for `CCOP(=S)(OCC)Oc1ccc2c(C)c(Cl)c(=O)oc2c1`, the “activation (splicing correction)” value is 1.03% [at 38.3 µM] (inactive).
Regarding `CC(C)N(CCC(C(N)=O)(c1ccccc1)c1ccccn1)C(C)C` (stereo not given), the “activation (splicing correction)” value was 2.03% (inactive).
Same read-out and setting: then `NC(=O)CS(=O)C(c1ccccc1)c1ccccc1` (stereo not given), with 9.33% (inactive); and `NC(=O)c1cc([N+](=O)[O-])cc([N+](=O)[O-])c1`, with 0.396% (inactive).

Values taken from PubChem BioAssay (NCATS).
